PubChem BioAssay (NCI)
About 79,000 compounds went through this panel and 15% of them were active in at least one assay; those are over-represented in the sample as a whole. Calls of active or inactive are those of the source. No stated cut-off is given here; in the data, active means growth inhibition above about 70%; inactive means the rest.

How the values were obtained:
[1] = NCI Yeast Anticancer Drug Screen. Data for the rad52 strain (AID 147);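 further: 0% = growth of vehicle-treated control cultures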; details: S. cerevisiae rad52 mutant growth inhibition, hits give high values
In short: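 The repair-mutant yeast strain was incubated with compounds, then growth was read and inhibition derived relative to vehicle.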

[2] = NCI Yeast Anticancer Drug Screen. Data for the wt1 strain (AID 149);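 further: 0% = growth of vehicle-treated wt1 cultures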; details: S. cerevisiae wt1 strain (SPY 50644) growth inhibition, hits give high values
In short: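 Using yeast strain wt1, compound-induced growth inhibition was determined against vehicle-treated cultures.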

[3] = NCI Yeast Anticancer Drug Screen. Data for the rad50EPP+ strain (AID 151);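 further: 0% = growth of vehicle-treated control cultures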; details: S. cerevisiae rad50 mutant strain, hits give high values
In short: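 Vehicle-normalised growth inhibition; rad50EPP+ yeast strain, altered in DNA damage repair, compound-treated.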

[4] = NCI Yeast Anticancer Drug Screen. Data for the mgt1 strain (AID 153); details: S. cerevisiae mgt1 mutant growth inhibition, hits give high values
In short: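 Vehicle-normalized growth inhibition is determined in mgt1 yeast, a strain selected for a defined alteration in DNA repair or cell cycle control.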

[5] = NCI Yeast Anticancer Drug Screen. Data for the rad50 strain (AID 155);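 further: 0% = growth of vehicle-only cultures of the same strain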; details: S. cerevisiae rad50 strain growth inhibition, hits give high values
In short: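 Relative growth inhibition (compound vs vehicle) was measured in yeast with a defined repair-gene alteration.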

[6] = NCI Yeast Anticancer Drug Screen. Data for the mec2-1 strain (AID 157); details: S. cerevisiae mec2-1 strain, hits give high values
In short: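 Mutant yeast (mec2-1) grown with compound; growth inhibition relative to vehicle control reported.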

[7] = NCI Yeast Anticancer Drug Screen. Data for the rad14 strain (AID 159);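 further: 0% = growth of vehicle-treated control cultures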; details: S. cerevisiae rad14 strain growth inhibition, hits give high values
In short: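 Screen for anticancer potential: a yeast strain altered in DNA damage repair is grown with compound, and reduced growth is quantified against vehicle controls.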

[8] = NCI Yeast Anticancer Drug Screen. Data for the sgs1 mgt1 strain (AID 161);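 further: 0% = growth of cultures given vehicle only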; details: S. cerevisiae sgs1 mgt1 strain, hits give high values
In short: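 This yeast growth screen uses a strain with defined DNA-repair lesions; compound-treated growth is compared with vehicle-treated growth.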

[9] = NCI Yeast Anticancer Drug Screen. Data for the CLN2oe strain (AID 163);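 further: 0% = growth of vehicle-only control cultures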; details: S. cerevisiae CLN2oe strain, hits give high values
In short: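 Compounds are applied to yeast harbouring a defined cell-cycle control change; reduced growth compared with vehicle-treated controls gives the value.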

[10] = NCI Yeast Anticancer Drug Screen. Data for the cln2 rad14 strain (AID 165);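 further: 0% = growth equal to vehicle treated cultures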; details: S. cerevisiae cln2 rad14 strain, hits give high values
In short: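 Readout is yeast growth inhibition versus vehicle-treated controls, using a strain with cln2 and rad14 alterations exposed to compound.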

[11] = NCI Yeast Anticancer Drug Screen. Data for the bub3 strain (AID 167); details: S. cerevisiae bub3 mutant strain, hits give high values
In short: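 Screening used yeast with an engineered genetic alteration affecting cell cycle control. Compound-exposed cultures were compared with vehicle cultures, and reduced growth was taken as inhibition.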

[12] = NCI Yeast Anticancer Drug Screen. Data for the wt2 strain (AID 169);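 further: 0% = growth of vehicle-treated yeast cultures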; details: S. cerevisiae wt2 strain growth inhibition, hits give high values
In short: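 Against vehicle-treated controls, the growth of yeast exposed to each compound was compared, and the inhibition was recorded.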

[13] = NCI Yeast Anticancer Drug Screen. Data for the mlh1 strain (AID 171);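 further: 0% = growth of vehicle-treated control cultures of the same strain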; details: S. cerevisiae mlh1 strain growth inhibition, hits give high values
In short: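 Measured: yeast growth. Reference: vehicle-treated controls. Organism: strain with a defined alteration affecting DNA damage repair or cell cycle control, treated with compound.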

[14] = NCI Yeast Anticancer Drug Screen. Data for the sgs1 strain (AID 173);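 further: 0% = growth of vehicle-only control cultures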; details: S. cerevisiae sgs1 mutant, hits give high values
In short: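 Each compound was added to cultures of the altered yeast strain. Growth was recorded, and inhibition was derived by comparison with vehicle controls.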

[15] = NCI Yeast Anticancer Drug Screen. Data for the mlh1 rad18 strain (AID 175); details: S. cerevisiae mlh1 rad18 strain growth inhibition, hits give high values
In short: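 Genetically defined yeast (DNA repair-deficient) exposed to compounds; growth inhibition determined relative to vehicle.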

[16] = NCI Yeast Anticancer Drug Screen. Data for the rad18 strain (AID 177); details: S. cerevisiae rad18 mutant growth inhibition, hits give high values
In short: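 Vehicle-treated cultures served as the baseline for scoring compound-induced growth inhibition in DNA-repair-mutant yeast.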

[17] = at 5.0 µM (retest, dose inferred, filed as 0.5)
[18] = at 50.0 µM (retest, dose inferred, filed as 5.0)

Measured: growth inhibition

COc1ccccc1NC(=O)c1ccc(Cl)cc1
inactive: [1]; at 1.2 µM 0% | [1]; at 3.7 µM 3% | [1]; at 11.0 µM 4% | [1]; at 33.0 µM 5% | [1]; at 100.0 µM 1% | [2]; at 1.2 µM -1% | [2]; at 3.7 µM 1% | [2]; at 11.0 µM 1% | [2]; at 33.0 µM 0% | [2]; at 100.0 µM -1% | [3]; at 1.2 µM 7% | [3]; at 3.7 µM 9% | [3]; at 11.0 µM 22% | [3]; at 33.0 µM 40% | [3]; at 100.0 µM 40% | [4]; at 1.2 µM -2% | [4]; at 3.7 µM -1% | [4]; at 11.0 µM 0% | [4]; at 33.0 µM -2% | [4]; at 100.0 µM -10% | [5]; at 1.2 µM 3% | [5]; at 3.7 µM 5% | [5]; [17] -13% | [5]; at 11.0 µM 8% | [5]; at 33.0 µM 6% | [5]; [18] 12% | [5]; at 50.0 µM 17.6% | [5]; at 100.0 µM 8% | [6]; at 1.2 µM -5% | [6]; at 3.7 µM -5% | [6]; [17] -6% | [6]; at 11.0 µM -7% | [6]; at 33.0 µM -6% | [6]; [18] -14% | [6]; at 50.0 µM 11.1% | [6]; at 100.0 µM -4% | [7]; at 1.2 µM 0% | [7]; at 3.7 µM -1% | [7]; at 11.0 µM 0% | [7]; at 33.0 µM 1% | [7]; at 100.0 µM 0% | [8]; [17] 3% | [8]; [18] 7% | [8]; at 50.0 µM 20.8% | [9]; at 1.2 µM -2% | [9]; at 3.7 µM 0% | [9]; at 11.0 µM -6% | [9]; at 33.0 µM -7% | [9]; at 100.0 µM -4% | [10]; [17] 23% | [10]; at 50.0 µM 16.9% | [11]; at 1.2 µM -5% | [11]; at 3.7 µM -5% | [11]; [17] -8% | [11]; at 11.0 µM -3% | [11]; at 33.0 µM 5% | [11]; [18] -10% | [11]; at 50.0 µM 23.9% | [11]; at 100.0 µM 7% | [12]; at 1.2 µM -1% | [12]; at 3.7 µM -2% | [12]; at 11.0 µM -2% | [12]; at 33.0 µM -3% | [12]; at 100.0 µM -2% | [13]; at 1.2 µM 0% | [13]; at 3.7 µM 1% | [13]; at 11.0 µM 4% | [13]; at 33.0 µM 3% | [13]; at 100.0 µM 3% | [14]; at 1.2 µM 0% | [14]; at 3.7 µM 1% | [14]; at 11.0 µM 2% | [14]; at 33.0 µM 3% | [14]; at 100.0 µM 2% | [15]; [17] -6% | [15]; [18] 11% | [15]; at 50.0 µM 0.15% | [16]; at 1.2 µM 3% | [16]; at 3.7 µM 3% | [16]; at 11.0 µM 1% | [16]; at 33.0 µM 3% | [16]; at 100.0 µM 2%
active: [10]; [18] 75%
